# Laboratory results: publication PMC11062922 (Nature Chemical Biology, 2023)
# Where two headings read alike, the source gives them in different places.
# Tests used:
# Conditions in all cases: read-out: apparent Kd, n = 1
# [1] = system: AXL
# [2] = system: CAMKK2
# [3] = system: CDC7
# [4] = system: CDK4
# [5] = system: DYRK1A
# [6] = system: ERCC2
# [7] = system: MAP2K5
# [8] = system: MAP4K4
# [9] = system: MAPK9
# [10] = system: PIM3
# [11] = system: PRKCA
# [12] = system: PRKX
# [13] = system: RPS6KA3
# [14] = compound concentrations:100 nM and 1000 nM (sheet 'Lestaurtinib' of Supplementary Table 1),run:Lestaurtinib_02443_R3,Plate:MR009
# [15] = compound concentrations:100 nM and 1000 nM (sheet 'Lestaurtinib' of Supplementary Table 1),run:Lestaurtinib_02487_R1,Plate:MR012
# [16] = compound concentrations:100 nM and 1000 nM (sheet 'Lestaurtinib' of Supplementary Table 1),run:Lestaurtinib_02496_R3,Plate:MR013
# [17] = compound concentrations:100 nM and 1000 nM (sheet 'Lestaurtinib' of Supplementary Table 1),run:Lestaurtinib_02572_R1,Plate:MR015
# [18] = compound concentrations:100 nM and 1000 nM (sheet 'Lestaurtinib' of Supplementary Table 1),run:Lestaurtinib_02724_R3,Plate:MR021
# [19] = compound concentrations:100 nM and 1000 nM (sheet 'Lestaurtinib' of Supplementary Table 1),run:Lestaurtinib_02339_R2,Plate:MR001
# [20] = compound concentrations:100 nM and 1000 nM (sheet 'Lestaurtinib' of Supplementary Table 1),run:Lestaurtinib_02437_R3,Plate:MR007
# [21] = compound concentrations:100 nM and 1000 nM (sheet 'Lestaurtinib' of Supplementary Table 1),run:Lestaurtinib_02473_R3,Plate:MR010
# [22] = compound concentrations:100 nM and 1000 nM (sheet 'Lestaurtinib' of Supplementary Table 1),run:Lestaurtinib_02496_R2,Plate:MR013
# [23] = compound concentrations:100 nM and 1000 nM (sheet 'Lestaurtinib' of Supplementary Table 1),run:Lestaurtinib_02381_R2,Plate:MR004
# [24] = compound concentrations:100 nM and 1000 nM (sheet 'Lestaurtinib' of Supplementary Table 1),run:Lestaurtinib_02748_R3,Plate:MR024
# [25] = compound concentrations:100 nM and 1000 nM (sheet 'Lestaurtinib' of Supplementary Table 1),run:Lestaurtinib_02752_R2,Plate:MR025
# [26] = compound concentrations:100 nM and 1000 nM (sheet 'Lestaurtinib' of Supplementary Table 1),run:Lestaurtinib_02896_R1,Plate:MR030
# [27] = compound concentrations:100 nM and 1000 nM (sheet 'Lestaurtinib' of Supplementary Table 1),run:Lestaurtinib_03260_R2,Plate:MR033
# [28] = compound concentrations:100 nM and 1000 nM (sheet 'Lestaurtinib' of Supplementary Table 1),run:Lestaurtinib_02438_R1,Plate:MR008
# [29] = compound concentrations:100 nM and 1000 nM (sheet 'Lestaurtinib' of Supplementary Table 1),run:Lestaurtinib_02443_R2,Plate:MR009
# [30] = compound concentrations:100 nM and 1000 nM (sheet 'Lestaurtinib' of Supplementary Table 1),run:Lestaurtinib_02482_R3,Plate:MR011
# [31] = compound concentrations:100 nM and 1000 nM (sheet 'Lestaurtinib' of Supplementary Table 1),run:Lestaurtinib_02381_R3,Plate:MR004
# [32] = compound concentrations:100 nM and 1000 nM (sheet 'Lestaurtinib' of Supplementary Table 1),run:Lestaurtinib_02566_R1,Plate:MR014
# [33] = compound concentrations:100 nM and 1000 nM (sheet 'Lestaurtinib' of Supplementary Table 1),run:Lestaurtinib_02766_R1,Plate:MR027
# [34] = compound concentrations:100 nM and 1000 nM (sheet 'Lestaurtinib' of Supplementary Table 1),run:Lestaurtinib_02381_R1,Plate:MR004
# [35] = compound concentrations:100 nM and 1000 nM (sheet 'Lestaurtinib' of Supplementary Table 1),run:Lestaurtinib_02473_R2,Plate:MR010
# [36] = compound concentrations:100 nM and 1000 nM (sheet 'Lestaurtinib' of Supplementary Table 1),run:Lestaurtinib_02724_R1,Plate:MR021
# [37] = compound concentrations:100 nM and 1000 nM (sheet 'Lestaurtinib' of Supplementary Table 1),run:Lestaurtinib_02748_R1,Plate:MR024
substance,measurement,setting,value
Lestaurtinib,potency estimated from few doses,[1]; [14],2130 nM
same,potency estimated from few doses,[1]; [15],600 nM
same,potency estimated from few doses,[1]; [16],2230 nM
same,potency estimated from few doses,[1]; [17],1420 nM
same,potency estimated from few doses,[1]; [18],1340 nM
same,potency estimated from few doses,[2]; [19],1820 nM
same,potency estimated from few doses,[2]; [20],149 nM
same,potency estimated from few doses,[2]; [21],1930 nM
same,potency estimated from few doses,[2]; [15],596 nM
same,potency estimated from few doses,[2]; [22],2180 nM
same,potency estimated from few doses,"[2]; compound concentrations:100 nM and 1000 nM (sheet 'Lestaurtinib' of Supplementary Table 1),run:Lestaurtinib_02566_R2,Plate:MR014",1960 nM
same,potency estimated from few doses,[2]; [17],1810 nM
same,potency estimated from few doses,"[3]; compound concentrations:100 nM and 1000 nM (sheet 'Lestaurtinib' of Supplementary Table 1),run:Lestaurtinib_02367_R1,Plate:MR003",1400 nM
same,potency estimated from few doses,"[3]; compound concentrations:100 nM and 1000 nM (sheet 'Lestaurtinib' of Supplementary Table 1),run:Lestaurtinib_02367_R3,Plate:MR003",1000 nM
same,potency estimated from few doses,[3]; [23],1530 nM
same,potency estimated from few doses,[3]; [21],2080 nM
same,potency estimated from few doses,[3]; [24],1650 nM
same,potency estimated from few doses,"[3]; compound concentrations:100 nM and 1000 nM (sheet 'Lestaurtinib' of Supplementary Table 1),run:Lestaurtinib_02752_R1,Plate:MR025",1240 nM
same,potency estimated from few doses,[3]; [25],1760 nM
same,potency estimated from few doses,"[3]; compound concentrations:100 nM and 1000 nM (sheet 'Lestaurtinib' of Supplementary Table 1),run:Lestaurtinib_02795_R3,Plate:MR022",1510 nM
same,potency estimated from few doses,[3]; [26],591 nM
same,potency estimated from few doses,"[3]; compound concentrations:100 nM and 1000 nM (sheet 'Lestaurtinib' of Supplementary Table 1),run:Lestaurtinib_02896_R2,Plate:MR030",1330 nM
same,potency estimated from few doses,[3]; [27],1690 nM
same,potency estimated from few doses,"[4]; compound concentrations:100 nM and 1000 nM (sheet 'Lestaurtinib' of Supplementary Table 1),run:Lestaurtinib_02367_R2,Plate:MR003",2190 nM
same,potency estimated from few doses,"[4]; compound concentrations:100 nM and 1000 nM (sheet 'Lestaurtinib' of Supplementary Table 1),run:Lestaurtinib_02407_R2,Plate:MR005",1650 nM
same,potency estimated from few doses,[4]; [28],2240 nM
same,potency estimated from few doses,"[4]; compound concentrations:100 nM and 1000 nM (sheet 'Lestaurtinib' of Supplementary Table 1),run:Lestaurtinib_02438_R3,Plate:MR008",2250 nM
same,potency estimated from few doses,[4]; [29],2230 nM
same,potency estimated from few doses,[4]; [30],2220 nM
same,potency estimated from few doses,"[4]; compound concentrations:100 nM and 1000 nM (sheet 'Lestaurtinib' of Supplementary Table 1),run:Lestaurtinib_02606_R1,Plate:MR019",1720 nM
same,potency estimated from few doses,[4]; [18],1990 nM
same,potency estimated from few doses,"[4]; compound concentrations:100 nM and 1000 nM (sheet 'Lestaurtinib' of Supplementary Table 1),run:Lestaurtinib_02766_R2,Plate:MR027",1370 nM
same,potency estimated from few doses,[4]; [26],1400 nM
same,potency estimated from few doses,[5]; [19],2310 nM
same,potency estimated from few doses,[5]; [31],820 nM
same,potency estimated from few doses,[5]; [29],1580 nM
same,potency estimated from few doses,[5]; [32],1580 nM
same,potency estimated from few doses,"[5]; compound concentrations:100 nM and 1000 nM (sheet 'Lestaurtinib' of Supplementary Table 1),run:Lestaurtinib_02577_R2,Plate:MR016",1670 nM
same,potency estimated from few doses,[5]; [18],987 nM
same,potency estimated from few doses,[5]; [33],1760 nM
same,potency estimated from few doses,[5]; [26],1690 nM
same,potency estimated from few doses,"[5]; compound concentrations:100 nM and 1000 nM (sheet 'Lestaurtinib' of Supplementary Table 1),run:Lestaurtinib_03172_R3,Plate:MR031",1440 nM
same,potency estimated from few doses,[6]; [20],1320 nM
same,potency estimated from few doses,[6]; [15],161 nM
same,potency estimated from few doses,[6]; [22],1440 nM
same,potency estimated from few doses,[6]; [16],1590 nM
same,potency estimated from few doses,"[6]; compound concentrations:100 nM and 1000 nM (sheet 'Lestaurtinib' of Supplementary Table 1),run:Lestaurtinib_02572_R2,Plate:MR015",261 nM
same,potency estimated from few doses,"[7]; compound concentrations:100 nM and 1000 nM (sheet 'Lestaurtinib' of Supplementary Table 1),run:Lestaurtinib_02364_R1,Plate:MR002",2240 nM
same,potency estimated from few doses,[7]; [34],1340 nM
same,potency estimated from few doses,[7]; [23],2420 nM
same,potency estimated from few doses,"[7]; compound concentrations:100 nM and 1000 nM (sheet 'Lestaurtinib' of Supplementary Table 1),run:Lestaurtinib_02437_R1,Plate:MR007",2430 nM
same,potency estimated from few doses,[7]; [35],2440 nM
same,potency estimated from few doses,[7]; [30],2350 nM
same,potency estimated from few doses,[7]; [32],1960 nM
same,potency estimated from few doses,[7]; [18],1790 nM
same,potency estimated from few doses,[7]; [24],1820 nM
same,potency estimated from few doses,[7]; [33],2210 nM
same,potency estimated from few doses,[8]; [23],2240 nM
same,potency estimated from few doses,"[8]; compound concentrations:100 nM and 1000 nM (sheet 'Lestaurtinib' of Supplementary Table 1),run:Lestaurtinib_02438_R2,Plate:MR008",1430 nM
same,potency estimated from few doses,[8]; [29],1700 nM
same,potency estimated from few doses,[8]; [35],1820 nM
same,potency estimated from few doses,"[8]; compound concentrations:100 nM and 1000 nM (sheet 'Lestaurtinib' of Supplementary Table 1),run:Lestaurtinib_02482_R2,Plate:MR011",1420 nM
same,potency estimated from few doses,[9]; [14],1300 nM
same,potency estimated from few doses,[9]; [32],1990 nM
same,potency estimated from few doses,[9]; [17],1720 nM
same,potency estimated from few doses,"[9]; compound concentrations:100 nM and 1000 nM (sheet 'Lestaurtinib' of Supplementary Table 1),run:Lestaurtinib_02584_R3,Plate:MR017",2260 nM
same,potency estimated from few doses,"[9]; compound concentrations:100 nM and 1000 nM (sheet 'Lestaurtinib' of Supplementary Table 1),run:Lestaurtinib_02624_R1,Plate:MR020",1410 nM
same,potency estimated from few doses,[9]; [36],2240 nM
same,potency estimated from few doses,"[9]; compound concentrations:100 nM and 1000 nM (sheet 'Lestaurtinib' of Supplementary Table 1),run:Lestaurtinib_02752_R3,Plate:MR025",2180 nM
same,potency estimated from few doses,[9]; [26],2120 nM
same,potency estimated from few doses,"[9]; compound concentrations:100 nM and 1000 nM (sheet 'Lestaurtinib' of Supplementary Table 1),run:Lestaurtinib_03172_R1,Plate:MR031",1900 nM
same,potency estimated from few doses,"[9]; compound concentrations:100 nM and 1000 nM (sheet 'Lestaurtinib' of Supplementary Table 1),run:Lestaurtinib_03260_R1,Plate:MR033",1690 nM
same,potency estimated from few doses,[10]; [37],611 nM
same,potency estimated from few doses,"[10]; compound concentrations:100 nM and 1000 nM (sheet 'Lestaurtinib' of Supplementary Table 1),run:Lestaurtinib_02748_R2,Plate:MR024",656 nM
same,potency estimated from few doses,[10]; [24],1430 nM
same,potency estimated from few doses,[10]; [25],795 nM
same,potency estimated from few doses,[10]; [27],945 nM
same,potency estimated from few doses,[11]; [34],2070 nM
same,potency estimated from few doses,[11]; [31],2400 nM
same,potency estimated from few doses,"[11]; compound concentrations:100 nM and 1000 nM (sheet 'Lestaurtinib' of Supplementary Table 1),run:Lestaurtinib_02443_R1,Plate:MR009",1990 nM
same,potency estimated from few doses,[11]; [14],2450 nM
same,potency estimated from few doses,[11]; [15],1720 nM
same,potency estimated from few doses,[11]; [18],1760 nM
same,potency estimated from few doses,[11]; [37],2320 nM
same,potency estimated from few doses,[12]; [23],1490 nM
same,potency estimated from few doses,"[12]; compound concentrations:100 nM and 1000 nM (sheet 'Lestaurtinib' of Supplementary Table 1),run:Lestaurtinib_02487_R2,Plate:MR012",2110 nM
same,potency estimated from few doses,"[12]; compound concentrations:100 nM and 1000 nM (sheet 'Lestaurtinib' of Supplementary Table 1),run:Lestaurtinib_02487_R3,Plate:MR012",1350 nM
same,potency estimated from few doses,"[12]; compound concentrations:100 nM and 1000 nM (sheet 'Lestaurtinib' of Supplementary Table 1),run:Lestaurtinib_02768_R1,Plate:MR028",2230 nM
same,potency estimated from few doses,"[12]; compound concentrations:100 nM and 1000 nM (sheet 'Lestaurtinib' of Supplementary Table 1),run:Lestaurtinib_02802_R3,Plate:MR029",1970 nM
same,potency estimated from few doses,"[13]; compound concentrations:100 nM and 1000 nM (sheet 'Lestaurtinib' of Supplementary Table 1),run:Lestaurtinib_02339_R3,Plate:MR001",1510 nM
same,potency estimated from few doses,[13]; [28],1840 nM
same,potency estimated from few doses,[13]; [14],1650 nM
same,potency estimated from few doses,[13]; [15],1150 nM
same,potency estimated from few doses,"[13]; compound concentrations:100 nM and 1000 nM (sheet 'Lestaurtinib' of Supplementary Table 1),run:Lestaurtinib_02577_R1,Plate:MR016",1760 nM
same,potency estimated from few doses,[13]; [36],1530 nM
